# Assay results taken from the supplement of paper PMC6555819.
# What was measured:
# Assay in all cases: PBM binding z-score (relative to random genomic background probes); higher = stronger binding; sequences stand for … in GC…GCGATTGACAGCGTAGAATGAAGG
# [1] = system: FXR:RXRa (NR concentration 270 nM, RXRa partner concentration 90 nM)
# Method in brief: (§1)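 Binding buffer was PBS pH 7.4 with 2% milk, 0.02% Triton X-100, 1 mM DTT, 0.2 mg/mL BSA and 0.4 mg/ml salmon testes DNA. In it, ligand-free nuclear receptor dimers were incubated 1 h on custom Agilent 4×180K protein-binding microarrays carrying double-stranded probes. Antibodies against each partner (one per run) detected binding, and z-scores were calculated against random background probes after regression normalization of scanned fluorescence.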
# [2] = system: LXRa:RXRa (NR concentration 270 nM, RXRa partner concentration 90 nM)
# Method in brief: as §1
# [3] = system: LXRa homodimer (NR concentration 270 nM)
# Method in brief: as §1
# [4] = system: LXRb:RXRa (NR concentration 270 nM, RXRa partner concentration 90 nM)
# Method in brief: as §1
# [5] = system: LXRb homodimer (NR concentration 270 nM)
# Method in brief: as §1
# [6] = system: PPARa:RXRa (NR concentration 270 nM, RXRa partner concentration 90 nM)
# Method in brief: as §1
# [7] = system: PPARg:RXRa (NR concentration 180 nM, RXRa partner concentration 90 nM)
# Method in brief: as §1
# [8] = system: PPARg:RXRa 270nM:90nM, anti-RXR (NR concentration 270 nM, RXRa partner concentration 90 nM)
# Method in brief: as §1
# [9] = system: PPARg:RXRa 30nM:10nM, anti-RXR (NR concentration 30 nM, RXRa partner concentration 10 nM)
# Method in brief: as §1
# [10] = system: PPARg:RXRa 90nM:30nM, anti-RXR (NR concentration 90 nM, RXRa partner concentration 30 nM)
# Method in brief: as §1
# [11] = system: PPARg:RXRa DBDmut IVT, anti-RXR (DBD mutation: RXRa K156A/R161A, NR concentration 270 nM, RXRa partner concentration 90 nM)
# Method in brief: as §1
# [12] = system: PPARg:RXRa IVT, anti-PPARg (NR concentration 270 nM, RXRa partner concentration 90 nM)
# Method in brief: as §1
# [13] = system: PPARg DBDmut:RXRa IVT, anti-PPARg (DBD mutation: PPARg1 K132A/R137A, NR concentration 270 nM, RXRa partner concentration 90 nM)
# Method in brief: as §1
# [14] = system: PPARg DBDmut IVT, anti-PPARg (DBD mutation: PPARg1 K132A/R137A, NR concentration 270 nM)
# Method in brief: as §1
# [15] = system: PPARg homodimer (NR concentration 180 nM)
# Method in brief: as §1
# [16] = system: PXR:RXRa (NR concentration 270 nM, RXRa partner concentration 90 nM)
# Method in brief: as §1
# [17] = system: PXR homodimer (NR concentration 270 nM)
# Method in brief: as §1
# [18] = system: RARa:RXR (NR concentration 270 nM, RXRa partner concentration 90 nM)
# Method in brief: as §1
# [19] = system: RARa homodimer (NR concentration 270 nM)
# Method in brief: as §1
# [20] = system: RARb:RXRa (NR concentration 270 nM, RXRa partner concentration 90 nM)
# Method in brief: as §1
Sequence,PBM binding z-score [1],PBM binding z-score [2],PBM binding z-score [3],PBM binding z-score [4],PBM binding z-score [5],PBM binding z-score [6],PBM binding z-score [7],PBM binding z-score [8],PBM binding z-score [9],PBM binding z-score [10],PBM binding z-score [11],PBM binding z-score [12],PBM binding z-score [13],PBM binding z-score [14],PBM binding z-score [15],PBM binding z-score [16],PBM binding z-score [17],PBM binding z-score [18],PBM binding z-score [19],PBM binding z-score [20]
TTATATAGGTAAATGCTAGGTGAAAGTCCGATCT,0.733,0.69,0.375,0.64,0.108,2.18,2.61,2.59,1.97,2.34,6.27,5.32,1.86,2.12,1.28,0.481,0.535,0.686,1.58,0.351
CTACCACGGTGAACAAGGTCGTTGATTACTATTC,0.517,0.708,0.301,1.4,-0.058,1.28,0.357,0.508,-0.252,0.141,0.771,0.788,-0.025,-0.267,0.744,1.44,1.01,1.15,0.251,0.76
GCAGCTAGGTCAGGTTGGTCAGCTAACGGGTACG,1.03,0.422,-0.282,-0.023,-0.983,1.2,0.443,0.714,-0.586,-0.0508,2.64,2.05,-0.736,-1.04,0.817,-0.0764,-0.615,0.573,0.479,3.28
GCTATTATTTGAAAGGGCAACCGAATGATTCTCG,0.306,0.97,1.37,0.925,0.441,1.08,0.626,1.41,0.637,0.844,0.681,0.479,0.791,0.619,1.8,0.697,1.02,1.07,2.43,2.09
TAGCCTAGGTCATGCGGGCGAGTATAGTGTCGGC,3.79,2.5,0.369,1.21,-0.906,3.32,2.45,2.08,-0.413,1.37,1.54,2.78,-0.28,-1,0.366,0.704,-0.37,1.97,-0.358,3.54
GCGACTGGGGCATAAGCAGGTTACCATAACTTAA,-0.0719,0.177,-0.305,0.583,-0.304,1.24,1.62,2.1,0.29,1.26,3.36,3.18,-0.0704,-1.04,0.497,0.0393,-0.431,0.498,-0.34,0.653
GATACAGGGTCAAGCCCAGAGTACGCGTATTGAT,7.02,4.26,-0.0405,3.88,-0.376,5.68,6.04,5.82,2.34,4.41,3.47,4.08,0.821,-0.0259,2.23,3.87,0.125,4.85,0.476,4.53
ACTATTAGTTGACTTAGGGCAACCTATACGACGC,0.173,0.433,0.321,0.316,0.731,0.252,1.02,0.258,0.33,0.444,0.195,0.726,1.42,1.54,0.623,0.356,0.265,0.516,0.697,0.924
CGTCCAAGGTCAATGCTAGGTCAGTGATAGCATT,6.64,5.38,2.71,4.07,0.685,5.03,4.12,4.4,1.74,3.05,3.49,4.23,0.259,0.244,6.16,5.12,2,6.2,2.14,5.21
ATCTCTAGGTAAGACTTAGTTCAGTGAAGAACGC,0.399,0.643,0.399,0.303,0.796,0.394,0.205,0.542,0.399,0.438,1.88,1.57,0.722,0.771,1.4,0.684,0.67,0.614,1.01,0.573
ACAGACAGGTGTTGAAGGTAACTCAGGCTATCAT,-0.0696,-0.375,-0.136,-0.298,-0.389,-0.0786,0.432,-0.232,-0.26,-0.54,-0.116,-0.388,-0.275,0.107,-0.0576,-0.158,0.379,0.0742,-0.513,-0.084
CCTTACGGGTCACTGACAGGTAATAGCATTTGGA,5.68,3.58,0.0221,3.16,-0.0553,5.08,4.51,4.42,1.29,3.12,3.21,3.64,1.3,1.52,4.26,2.95,-0.116,4.05,1.66,3.79
ATCTCTAGGTAAGACTCAGTTCGGTGAAGAACGC,0.336,0.318,0.624,0.144,0.85,-0.0565,-0.0259,0.127,-0.00912,0.104,2.26,1.24,0.576,0.0505,0.778,0.179,0.754,0.0942,0.985,0.104
ACTAGCGGGCCAAGGGTCACTCAAGATTAGTCCG,1.99,2.61,0.192,2.86,-0.58,4.26,7.39,7.39,6.2,8.29,0.353,3.65,-0.682,-0.893,0.892,3.21,-0.327,4.1,0.108,3.38
CCGGACAGGTGAGAAGGTAACTCAGCCTCGATTA,-0.332,-0.196,-0.289,-0.26,-0.839,0.454,0.347,0.118,-0.24,-0.183,1.04,0.612,-0.39,-1.64,0.569,-0.415,-0.227,-0.262,0.0296,0.711
GCGACTGGGGCATCAGCAGGGTACCATAACTTAA,-0.653,-0.542,-0.531,0.192,-0.913,0.58,0.759,0.382,-0.46,-0.166,3.75,2.79,-0.747,-0.946,-0.494,-0.289,-0.457,-0.268,-1.05,0.517
CCTTACGGGTCAAGGCTATAGCACGGGTGGTACG,5.49,3.26,-0.261,2.59,-0.119,4.88,3.91,4.41,1.45,2.99,1.68,3.1,-0.373,-0.381,1.08,2.58,-0.208,3.68,0.855,3.98
TCAGACAGGAGAAGGTAACTCAGGTACGCAGTCG,0.934,1.47,-0.171,0.452,-0.646,0.384,0.666,1.78,3.37,2.69,2.06,-0.153,-0.44,-0.387,0.0505,0.125,-0.21,0.759,0.536,0.225
TCGCCTAGGTCATGCGGGCCAGTATAGTGTCGGC,4.09,2.65,0.228,1.72,-0.926,3.47,1.56,2.12,1.32,1.71,2.3,2.74,-0.0945,-0.593,0.827,1.45,-0.348,2.59,-0.685,3.87
ACAGACAGGTGAGGAAGGTAACTCAGGCTATCAT,0.118,-0.0457,-0.223,0.105,-0.143,0.173,0.575,-0.276,0.0158,-0.414,0.129,0.785,0.395,-0.587,-0.277,-0.058,-0.158,0.108,0.0819,0.494
GGAACGAGGGCATACGAGTTGATAGCATGGCGAT,1.33,0.61,-0.418,-0.0696,-0.795,1.25,1.28,0.666,0.135,0.26,2.9,1.74,0.174,-0.54,0.0813,3.18,0.351,0.371,-0.394,1.7
CTTACTGGGCCAAGGTCATTGATCAGTCAAAGCA,3.38,3.5,1.27,3.15,0.239,4.7,6.21,5.67,3.67,5.42,6.43,6.49,1.83,1.71,2.67,3.89,1.48,4.38,0.236,3.38
AGTAAAAGTTCATCTAGGTAACGTAAGATATGCT,6.26,5.78,5.21,3.31,1.71,4.42,3.98,3.88,1.55,2.54,0.423,2.83,1.21,1.83,2.75,4.52,3.57,3.39,1.46,4.72
ATATGTAGGTTTTCGGGTCATTCAGTTTGCGCAT,3.26,2.94,1.41,3.14,1.57,4.19,3.95,4.14,1.9,3.5,5.6,5.42,1.9,1.31,2.39,4.14,8.75,3.74,1.72,2.17
CGAACTAGGTCAAGGACAGTGAATCTCCGCACGC,3.29,2.29,0.163,1.51,-0.597,4.64,7.4,6.24,3.8,6.11,8.2,8.25,4.79,1.98,2.91,1.18,-0.052,2.3,0.629,3.94
AACTCTAGGTAACAAGTTCAGTGAAAGAGAGGAC,0.335,0.477,0.364,0.379,-0.166,1.58,1.32,1.72,0.492,1.31,3.33,2.65,0.517,0.445,0.677,1.37,1.37,0.703,0.522,1.4
TCGAGTAGGTTACCAATGGGGAATTCAGCTTTCT,0.0745,0.417,-0.56,0.355,-0.737,0.977,0.304,1.2,0.963,1.18,3.57,2.58,-0.097,-0.739,-0.227,-0.148,-1.08,0.0848,-1.2,0.621
CCTACTGGGCCAGAAAGGTCATTGATGCCGATAA,3.9,4.7,3.35,4.16,0.28,4.76,2.59,3.87,1.21,2.91,2.56,3.3,-0.848,-1.13,2.14,4.76,2.21,5.01,1.75,3.73
